# Hits are enriched below; roughly 10% of the tested compounds scored in any of these assays.
# SW480 rereplic: A quantitative high throughput screen for small molecules that induce DNA re-replication in SW480 colon adenocarcinoma cells; SW480 DNA re-replication, Hoechst DNA content imaging, 48 h; Potency, µM (top dose mostly 46.1 µM), inactives show at the highest dose re-replication activation, most hits filed as activators; AID 624297, 2012; 1.8% of 340,000 active; note: % of control where 0% means no effect; nearly all actives have a fitted effect of over 55% in size
#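 Per well, 250 cells were exposed to pinned compound for 48 hr. Nuclear DNA was visualised with Hoechst (40 min, 37 C) and total object intensity recorded by fluorescence scanning.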
# RORgamma inh: qHTS for inhibitors of ROR gamma transcriptional activity | Drosophila S2 Gal4-RORgamma UAS-luciferase reporter, 20 h | Potency, µM (top dose mostly 53.6 µM), without a hit: at the top dose activity change, negative = inhibition, hits mostly inhibitors | 5.4% of 310,000 active | Nuclear receptor ROR-gamma (Mus musculus), P51450; note: % is set by controls: 0 for no effect and ±100 for the full control effect; nearly all actives have a fitted effect of over 60% in size
# Target sequence (P51450 whole entry, looked up, the tested form may be a part): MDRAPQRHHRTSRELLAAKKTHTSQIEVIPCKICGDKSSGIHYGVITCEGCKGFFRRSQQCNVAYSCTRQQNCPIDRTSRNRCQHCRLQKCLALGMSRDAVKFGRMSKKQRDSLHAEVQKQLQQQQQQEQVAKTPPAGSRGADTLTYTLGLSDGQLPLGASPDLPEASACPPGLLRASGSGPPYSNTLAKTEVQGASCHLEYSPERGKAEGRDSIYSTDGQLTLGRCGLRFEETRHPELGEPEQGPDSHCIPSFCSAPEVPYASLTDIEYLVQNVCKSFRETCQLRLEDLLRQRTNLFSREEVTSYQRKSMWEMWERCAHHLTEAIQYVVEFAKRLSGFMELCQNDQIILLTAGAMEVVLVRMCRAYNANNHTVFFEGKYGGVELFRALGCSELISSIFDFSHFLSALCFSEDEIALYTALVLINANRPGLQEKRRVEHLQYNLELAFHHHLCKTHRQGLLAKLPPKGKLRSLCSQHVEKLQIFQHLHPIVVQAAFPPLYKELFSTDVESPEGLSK
#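 ROR gamma transcriptional activity was tracked as Gal4-UAS luciferase output in stably transfected Drosophila Schneider cells, with compound added 1 hr before 700 uM copper sulfate induction and a 20 hr ambient-temperature incubation.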
# MCF10A rereplic: A quantitative high throughput screen for small molecules that induce DNA re-replication in MCF 10a normal breast cells. MCF 10A DNA re-replication, Hoechst nuclear intensity, 48 h. Potency, µM (highest dose often 46.1 µM), inactives show top-dose activity, positive = re-replication, most hits filed as activators. 2.9% of 350,000 active. AID 624296, 2012; note: % of control where 0% means no effect; nearly all actives have a fitted effect of over 50% in size
# KB-3-1 tox: qHTS assay for MDR1-selective chemotherapeutics: Primary screen using the parental adenocarcinoma cell KB-3-1; AID 1347075, 2019; KB-3-1 viability, CellTiter-Glo ATP luminescence, 72 h; 1.4% of 400,000 active; Potency, µM (series often up to 46.1 µM), hits mostly cytotoxic; note: % is set by controls: 0 for no effect and ±100 for the full control effect; nearly all actives have a fitted effect of over 60% in size
#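 Viability of parental KB-3-1 cells, measured by CellTiter-Glo luminescence, followed a 72 h incubation at 37 °C with pinned compounds in phenol-red-free DMEM containing 10% FBS.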
# KB-V1 cytotox: qHTS assay for MDR1-selective chemotherapeutics: Primary screen using the drug-selected MDR subline cells KB-V1; KB-V1 MDR cells viability, CellTiter-Glo, 72 h; 3.4% of 400,000 active; Potency, µM (doses to about 46.1 µM), most hits filed as cytotoxic; note: % is set by controls: 0 for no effect and ±100 for the full control effect; nearly all actives have a fitted effect of over 60% in size
#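 In this primary screen, KB-V1 cells overexpressing P-gp are incubated with library compounds (lowest to highest concentration) for 72 h at 37 degrees C before a luminescent ATP viability read.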
# VP16 counter: VP16 counterscreen qHTS for inhibitors of ROR gamma transcriptional activity. AID 2546, 2010. Drosophila S2 Gal4-VP16 UAS-luciferase, luminescence, 20 h. 3.5% of 310,000 active. Potency, µM (highest dose often 53.6 µM), without a hit: top-dose activity, negative = inhibition, hits mostly inhibitors;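 note: Gal4-VP16 expression switched on by copper sulfate through the metallothionein promoter; % is set by controls: 0 for no effect and ±100 for the full control effect; nearly all actives have a fitted effect of over 50% in size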
# Numbers without * were called inactive; i = inactive; ? = inconclusive; . = no result shown; [ ] = another dose, or the depositor's remark. Calls come from the whole dose curve; as a rule, active = well fitted curve in the direction sought with a large enough effect; inconclusive = small, poorly fitted or top-dose-only effect, or another doubt; inactive = no such curve, though single readings can be large; an effect the other way counts as inactive or inconclusive. Potency is the fitted concentration of half-maximal effect.
SMILES,SW480 rereplic,RORgamma inh,MCF10A rereplic,KB-3-1 tox,KB-V1 cytotox,VP16 counter
Cc1cccc(C=CC(=O)c2ccccc2)c1,?,.,?,?,i,.
COc1ccc(Cn2c(=S)[nH]c3cc(OC)c(OC)cc3c2=O)cc1,0.3%,3.55µM*,?,?,i,?
O=C(CN1CCN(Cc2ccccc2)CC1)N/N=C/c1ccco1,-10.6%,38.1%,26.6%,i,i,-5.9%
Cc1ccc([C@@H]2C[C@H]3[C@@H](CN2S(=O)(=O)c2ccc(Cl)cc2)C(=O)C[C@@H](c2cccc(Cl)c2)N3S(=O)(=O)c2ccc(C)cc2)cc1,.,.,.,i,i,.
CCN(CC)S(=O)(=O)c1ccc(C)c(NC(=S)Nc2cccc(S(=O)(=O)N3CCCCCC3)c2)c1,0.2%,41.6%,14.3%,?,?,?
COC(=O)C(Cc1ccc(O)cc1)NC(=O)c1ccccc1 (stereo not drawn),-2.7%,2.24µM*,-7.1%,i,i,?
CCOc1ccc(/C=N/NC(=O)c2ccccc2NC(=O)c2ccc(OC)cc2)cc1,12.4%,7.08µM*,0.9%,i,i,7.08µM*
COc1ccccc1-n1c(-c2ccc(Cl)cc2)c[nH]c1=S,-8.1%,2.82µM*,16.1%,i,i,7.08µM*
CCCCCCCCCCCCC/C=C/[C@@H](O)[C@H](COP(=O)([O-])OCC[N+](C)(C)C)NC(=O)CCCCCCCCCCCCCCCCC,.,12.1%,.,.,.,2.7%
O=C(COc1ccccc1)NCC(c1ccco1)N1CCN(c2ccccc2F)CC1 (stereo not drawn),?,.,81.9%,?,14.6µM*,.
OC(CNc1ncnc2sccc12)c1ccccc1 (stereo not drawn),-7.4%,?,?,i,i,6.31µM*
Cc1ccc(N2CCN(C(=O)C3CCCN(c4ncnc5c4nc4n5CCCCC4)C3)CC2)c(C)c1 (stereo not drawn),-20.9%,-4.8%,18.3%,?,i,-5.9%
O=C(NCC1CCCO1)c1ccc(C(=O)NCC2CCCO2)cc1 (stereo not drawn),-13.0%,6.0%,-3.4%,i,i,2.5%
CCN1CCN(Cc2ccc(NC(=O)c3cc(NC(=O)c4cnn(-c5ccccc5)c4N)cc(OC)c3)cc2C(F)(F)F)CC1,1.4%[9.22 µM],-40.1%,14.6µM*,i,i,-23.8%
COc1ccc(Br)cc1CNC(=O)CN1C(=O)c2cccnc2Oc2ccc(C)cc21,.,.,.,i,i,.
CN1C(=O)/C(=C/c2ccccc2Cl)Sc2ccc(C(=O)N3CCCC3)cc21,-7.9%,23.7%,18.4µM*,i,i,2.8%
O=C1CC(c2ccccc2)Cc2[nH]c(=O)c(C(=O)Nc3cccc(F)c3)cc21 (stereo not drawn),.,.,.,i,i,.
COc1cc(/C=C2/SC(=O)NC2=O)ccc1OCc1ccccc1,17.1%,?,25.9µM*,i,i,?
CCCc1cc(=O)oc2cc3oc(C)c(C)c3cc12,0.3%,-21.7%,16.5%,i,14.6µM*,-12.0%
CCCCCCCCn1ccc(=N)cc1,-2.3%,?,-0.3%,5.8µM*,i,7.08µM*
COc1ccc(S(=O)(=O)NCc2ccncc2)cc1NC(=O)c1ccccc1F,-17.5%,.,-4.7%,i,i,.
S=C(Nc1ccc(Cl)c(Cl)c1)N1CCN(c2ccccn2)CC1,-6.0%[9.22 µM],-27.9%[1.91 µM],-1.2%,i,i,-9.2%
Cc1ccc(NC(=O)CC2Nc3ccccc3NC2=O)cc1Cl (stereo not drawn),16.4µM*,?,2.59µM*,?,i,-14.7%
CSCC[C@H](NC(=O)OC(C)(C)C)c1nnc(SCc2ccc(F)cc2)o1,2.3%,32.8%,?,i,20.6µM*,-19.1%
CN(c1ccccc1)S(=O)(=O)c1cccc(NC(=O)c2ccc(Cl)c([N+](=O)[O-])c2)c1,4.3%,.,?,20.6µM*,16.4µM*,.
SMILES,SW480 rereplic,RORgamma inh,MCF10A rereplic,KB-3-1 tox,KB-V1 cytotox,VP16 counter
CCCCCc1ccc(-c2ccc(=O)[nH]n2)cc1,-1.1%,6.9%[10 µM],15.6%,6.51µM*,5.17µM*,3.2%
Cc1ccc(-n2c(-c3ccco3)n[nH]c2=S)cc1,-10.1%,11.2µM*,-28.2%,i,i,?
Cc1ccc(OCC(=O)Nc2ccncc2)c(C)c1,-0.9%,3.9%,-1.3%,i,i,15.8µM*
Cc1ccc(-c2c(C3C4C=CCC(C)C4C(=O)N3Cc3ccccc3)ccc3ccccc23)cc1 (stereo not drawn),.,32.0%,.,.,.,7.3%
CC(=O)c1ccccc1C(=O)N1CCCC(CCC(=O)N2CCN(c3ccccn3)CC2)C1 (stereo not drawn),-6.2%,1.7%,13.0%,i,i,-2.4%
CC(Nc1ccc(Br)cc1)C(=O)N/N=C/c1ccccc1OCc1ccccc1 (stereo not drawn),?,-3.2%,13.2%,i,i,13.3%
CC(=O)N/C(=C\c1ccccc1)C(=O)OCC(=O)Nc1ccc(C)c(S(=O)(=O)N(C)C)c1,5.8µM*,.,6.7%,i,?,.
COc1ccc2[nH]cc(CCNc3cc(-c4ccc(C(=O)N(C)C)cc4)ncn3)c2c1,.,24.7%,.,.,.,-3.3%
CCc1nnc(NC(=O)CSc2ccc(-c3ccc(F)cc3)nn2)s1,.,-8.8%,.,.,.,1.0%
COc1cccc(NC(=O)CSc2nc3cc(OC)c(OC)cc3c3nc(-c4ccccc4)nn23)c1,.,.,.,i,?,.
O=C(Nc1nc2c(s1)CN(Cc1ccccc1)CC2)C1CCC1,-3.6%,-5.0%,0.0%,i,i,10.7%
Nc1ccccc1C(=O)/C=C/c1ccccc1,.,29.2%,.,.,.,20.4%
COc1ccc(CCN(C)C2CC(=O)N(c3ccccc3)C2=O)cc1OC (stereo not drawn),-19.1%,?,7.4%,i,i,15.8µM*
Cc1ccc(C)c(NC(=O)Cn2cc(S(=O)(=O)N3CCCC3)c(S(=O)(=O)N3CCCC3)c2)c1,.,.,.,?,i,.
Cc1ccccc1C(=O)Nc1ccc(C(=O)N/N=C/c2ccncc2)cc1,0.5%,-2.9%,0.7%,i,i,6.8%
CN(C)Cc1ccccc1-c1cc(N(C)C)ncn1,.,-3.1%,.,.,.,2.0%
O=C(C=Cc1ccccc1Cl)c1ccccc1,?,.,?,i,i,.
O=C(Nc1ccc(F)cc1F)c1sccc1SCc1cccc(C(F)(F)F)c1,-4.0%,-5.4%,24.4%,i,16.4µM*,-6.7%
C=CCOc1ccc(C2NC(=S)NC(c3ccccc3)=C2C(C)=O)cc1OC (stereo not drawn),-1.6%,14.1µM*,1.0%,i,i,-3.7%
COc1ccc(N=C2C(=Nc3ccc(OC)cc3)N(c3ccccc3)C(=S)N2C(=O)c2ccc(Cl)cc2)cc1,-14.2%,14.1µM*,-3.0%,i,i,?
COc1ccc(NC(=O)CSC2CC(=O)N(c3ccc4c(c3)OCCO4)C2=O)cc1 (stereo not drawn),-18.1%,?,-0.3%,i,i,5.01µM*

# Screens from PubChem BioAssay.
